Some test systems named below: NCI-H226 lung; HOP-62 NSCLC; NCI-H460 lung; HOP-92 NSCLC; NCI-H522 lung; A549/ATCC NSCLC; 786-0 renal; COLO 205 colon; DU-145 prostate; K-562 leukemia; MALME-3M melanoma; MDA-MB-231 breast; RXF 393 renal; SF-268 CNS; SF-295 CNS; SF-539 CNS; UACC-257 melanoma; M14 melanoma; NCI-H322M lung.
Test in all cases: NCI-60 one-dose screen, 48 h (100 = growth as untreated, 0 = no growth, -100 = all killed)
What all share (details): 10 µM unless noted

Several values for one entry are separate records, joined by “and”; a condition that tells them apart may be missing. Equal values may be shown once. About 83,000 compounds went through this panel and 20% of them were active in at least one assay; those are over-represented in the sample as a whole.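 96-well plates, one dose, 48 hours. Percent growth reported; active if below 10.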 Activity calls are given as the source filed them.

`CC1(C)N=C(N)N=C(N)N1c1ccc(CCC(=O)Nc2ccc(S(=O)(=O)F)cc2)cc1`: the growth in the test with NCI-H226 lung is 65.3% (inactive); in the test with HOP-62 NSCLC, 47.1% (inactive); in the test on NCI-H460 lung, 14.5% (inactive); with HOP-92 NSCLC, 70.8% (inactive); in the test with NCI-H522 lung, 23.6% (inactive); in the test on A549/ATCC NSCLC, 18.9% (inactive). Also, the growth is 21.3% (inactive) in the test with 786-0 renal; 28.8% (inactive) in the test on COLO 205 colon; 28.1% (inactive) in the test with DU-145 prostate; 12.9% (inactive) in the test with K-562 leukemia; 47% (inactive) in the test with MALME-3M melanoma; 76.4% (inactive) with MDA-MB-231 breast. In addition, the growth in the test on RXF 393 renal was 47.3% (inactive); in the test with SF-268 CNS, 25.1% (inactive); in the test with SF-295 CNS it was 40.3% (inactive); with SF-539 CNS it was 28.7% (inactive); with UACC-257 melanoma, 41.1% (inactive); in the test with M14 melanoma it was 35.9% (inactive).

`Nc1cccnc1`: the growth in the test with NCI-H226 lung was 107% (inactive); with NCI-H322M lung, 105% (inactive); in the test with HOP-62 NSCLC, 104% (inactive); in the test on NCI-H460 lung, 115% (inactive); with HOP-92 NSCLC it was 101% (inactive); in the test on NCI-H522 lung, 91.6% (inactive). Further, the growth was 106% (inactive) in the test with A549/ATCC NSCLC; 109% (inactive) in the test on 786-0 renal; 115% (inactive) with COLO 205 colon; 125% (inactive) with DU-145 prostate; 105% (inactive) with K-562 leukemia; 120% (inactive) with MALME-3M melanoma. The growth with MDA-MB-231 breast is 110% (inactive); in the test on RXF 393 renal, 126% (inactive); in the test on SF-268 CNS it was 108% (inactive); in the test with SF-295 CNS it was 122% (inactive); with SF-539 CNS it was 113% (inactive); with UACC-257 melanoma, 82.9% (inactive).

As for `COC12CC3C4=CCOC5CC(=O)N6c7ccccc7C1(CCN2C4)C6C53` (configuration not stated), the growth with NCI-H226 lung is 103% (inactive); in the test with NCI-H322M lung, 109% (inactive); with NCI-H460 lung it was 109% (inactive); with HOP-92 NSCLC, 102% (inactive); in the test with NCI-H522 lung, 89.9% (inactive); in the test with A549/ATCC NSCLC it was 91.2% (inactive). Further, the growth in the test with 786-0 renal was 99.1% (inactive); with COLO 205 colon it was 105% (inactive); with DU-145 prostate it was 117% (inactive); with MALME-3M melanoma it was 112% (inactive); with MDA-MB-231 breast, 106% (inactive); in the test with RXF 393 renal, 129% (inactive). Moreover, the growth in the test on SF-268 CNS was 111% (inactive); in the test on SF-295 CNS, 111% (inactive); in the test on SF-539 CNS, 100% (inactive); in the test on UACC-257 melanoma, 84% (inactive); with M14 melanoma, 99.2% (inactive).

With `O=C1c2ccccc2C(=O)N1N1CC1c1ccccc1` (configuration not stated), the growth in the test with NCI-H226 lung was 102% (inactive); with NCI-H322M lung, 92.5% (inactive); in the test on HOP-62 NSCLC, 111% (inactive); with NCI-H460 lung, 111% (inactive); in the test with NCI-H522 lung, 85.9% (inactive); with A549/ATCC NSCLC it was 98.8% (inactive). The growth in the test with 786-0 renal was 98.9% (inactive); in the test on COLO 205 colon, 101% (inactive); in the test with DU-145 prostate, 109% (inactive); in the test on K-562 leukemia, 97.7% (inactive); in the test on MALME-3M melanoma it was 91.9% (inactive); with MDA-MB-231 breast it was 118% (inactive). Further, the growth in the test with RXF 393 renal is 107% (inactive); in the test with SF-268 CNS, 104% (inactive); in the test on SF-295 CNS, 104% (inactive); in the test with SF-539 CNS, 102% (inactive); with UACC-257 melanoma, 101% (inactive); in the test with M14 melanoma, 100% (inactive).

On to `COc1cc2c(c(OC)c1OC)-c1ccc(O)cc1[C@@H](NC(C)=O)CC2`, for which the growth with NCI-H226 lung was 5.36% (active) and 46.3% (inactive); in the test with NCI-H322M lung, 42.7% (inactive) and 1.84% (active); with HOP-62 NSCLC, 37.8% (inactive) and 21.6% (inactive); with NCI-H460 lung, 5.66% (active) and 0.839% (active); in the test on HOP-92 NSCLC, 16.7% (inactive); in the test with NCI-H522 lung it was 17% (inactive) and -32.6% (active). The growth in the test with A549/ATCC NSCLC was 14.9% (inactive); with 786-0 renal, 29.2% (inactive) and 32.5% (inactive); in the test with COLO 205 colon, -32.6% (active) and -83.8% (active); with DU-145 prostate, -21.6% (active) and -35.8% (active); in the test on K-562 leukemia it was 3.22% (active); in the test with MALME-3M melanoma it was 26.4% (inactive). Besides, the growth was 9.66% (active) and -7.09% (active) with MDA-MB-231 breast; 26.3% (inactive) and 40.5% (inactive) in the test on RXF 393 renal; 19.5% (inactive) and 21% (inactive) with SF-268 CNS; -13.7% (active) and -23.2% (active) with SF-295 CNS; 2.98% (active) and -2.84% (active) in the test with SF-539 CNS; 54.1% (inactive) and 48.7% (inactive) in the test with UACC-257 melanoma. The growth in the test with M14 melanoma was 11.5% (inactive) and 16.8% (inactive).

Take `Cn1cc(-c2csc(-c3cn(CCCCN4CCOCC4)c4ccc(F)cc34)n2)c2cccnc21`: the growth in the test on NCI-H226 lung was 60.2% (inactive); with NCI-H322M lung, 84.3% (inactive); in the test with HOP-62 NSCLC it was 85.6% (inactive); with NCI-H460 lung it was 93.5% (inactive); with HOP-92 NSCLC, 52.8% (inactive); in the test with NCI-H522 lung, 57.2% (inactive). The growth in the test on A549/ATCC NSCLC was 75.1% (inactive); in the test with 786-0 renal, 63.2% (inactive); in the test on COLO 205 colon, 65.9% (inactive); with DU-145 prostate, 100% (inactive); in the test on K-562 leukemia it was -49.7% (active); in the test with MALME-3M melanoma, -60.3% (active). Further, the growth with MDA-MB-231 breast was 35.2% (inactive); in the test with RXF 393 renal, 16.3% (inactive); in the test with SF-268 CNS, 63% (inactive); in the test with SF-295 CNS, 50.8% (inactive); in the test on SF-539 CNS, 69.7% (inactive); with UACC-257 melanoma, -45.1% (active). The growth in the test on M14 melanoma was -53.9% (active).

Take `CCCC[C@H]1C(=O)O[C@H](C)[C@H](NC(=O)c2cccc(NC=O)c2O)C(=O)O[C@@H](C)[C@@H]1OC(=O)CC(C)C`: the growth in the test with NCI-H226 lung is 44.1% (inactive); with NCI-H322M lung, 66.3% (inactive); with HOP-62 NSCLC it was 48.4% (inactive); in the test on NCI-H460 lung, 19.9% (inactive); with HOP-92 NSCLC, 32.9% (inactive); with NCI-H522 lung it was 51.2% (inactive). The growth is 11.5% (inactive) with A549/ATCC NSCLC; 44.8% (inactive) with 786-0 renal; 42.2% (inactive) in the test with COLO 205 colon; 85.9% (inactive) in the test on DU-145 prostate; 26.4% (inactive) in the test on K-562 leukemia; 44% (inactive) in the test on MALME-3M melanoma. The growth is 58.7% (inactive) in the test on MDA-MB-231 breast; 6.91% (active) with RXF 393 renal; 46.6% (inactive) with SF-268 CNS; 9.04% (active) with SF-295 CNS; 39.3% (inactive) in the test on SF-539 CNS; 42.8% (inactive) with UACC-257 melanoma.

(Values after PubChem BioAssay (NCI).)
